Key:
Experiment in all cases: DAPPL (digital affinity profiling via proximity ligation, sequencing); 10 mM Tris-HCl pH 7.5, 50 mM NaCl, 1 mM DTT, 4% glycerol, room temperature, 30 min; GST-TFs on glutathione beads, 16-mer random dsDNA library, 0.1% formaldehyde crosslink after washing; high values mean tight binding
Conditions in all cases: protein: recombinant; tags: N-terminal GST; dsDNA, one strand shown
FLI1 = target: T1, FLI1 (Homo sapiens, UniProt Q01543 1-452)
T1 sequence: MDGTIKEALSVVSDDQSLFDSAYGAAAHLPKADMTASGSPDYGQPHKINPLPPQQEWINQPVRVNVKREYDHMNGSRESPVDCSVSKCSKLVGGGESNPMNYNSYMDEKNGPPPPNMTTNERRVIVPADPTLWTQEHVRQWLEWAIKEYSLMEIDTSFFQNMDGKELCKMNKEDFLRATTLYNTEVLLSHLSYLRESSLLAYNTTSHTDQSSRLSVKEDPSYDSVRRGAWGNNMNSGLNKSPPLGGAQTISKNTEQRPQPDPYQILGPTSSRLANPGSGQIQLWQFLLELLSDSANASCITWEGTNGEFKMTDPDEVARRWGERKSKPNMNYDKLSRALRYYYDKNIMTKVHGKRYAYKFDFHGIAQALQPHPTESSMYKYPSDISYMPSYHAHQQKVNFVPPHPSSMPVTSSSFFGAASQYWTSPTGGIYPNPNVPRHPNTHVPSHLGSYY
In short: (§1)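 GST fusions of human transcription factors were expressed in yeast and captured with glutathione beads. Once given DNA barcodes and pooled alongside a tag-only sample, they were incubated for 30 min at room temperature with 200 nmole of a random double-stranded 16-mer DNA library in Tris/NaCl/DTT/glycerol buffer, then washed, crosslinked (0.1% formaldehyde), proximity-ligated, PCR-amplified and sequenced on an Illumina NextSeq500. The binding signal of each hexamer is its read frequency for a factor divided by its frequency for the tag-only sample.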

ELK1 = target: T2, ELK1 (Homo sapiens, UniProt P19419 1-428)
T2 sequence: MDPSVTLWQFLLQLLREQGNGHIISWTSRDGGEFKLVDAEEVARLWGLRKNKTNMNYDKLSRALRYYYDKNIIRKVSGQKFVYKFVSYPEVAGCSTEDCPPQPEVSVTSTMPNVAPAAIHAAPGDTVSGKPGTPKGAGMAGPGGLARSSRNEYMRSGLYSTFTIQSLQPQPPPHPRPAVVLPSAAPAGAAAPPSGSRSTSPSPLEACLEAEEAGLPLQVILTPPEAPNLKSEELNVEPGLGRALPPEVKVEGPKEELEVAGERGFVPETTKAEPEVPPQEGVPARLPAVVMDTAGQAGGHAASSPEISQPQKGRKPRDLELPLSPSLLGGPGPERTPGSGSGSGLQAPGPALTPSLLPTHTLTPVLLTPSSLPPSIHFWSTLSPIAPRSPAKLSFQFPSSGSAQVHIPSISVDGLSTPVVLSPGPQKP
In short: as §1

GABPA = target: T3, GABPA (Homo sapiens, UniProt Q06546 1-454)
T3 sequence: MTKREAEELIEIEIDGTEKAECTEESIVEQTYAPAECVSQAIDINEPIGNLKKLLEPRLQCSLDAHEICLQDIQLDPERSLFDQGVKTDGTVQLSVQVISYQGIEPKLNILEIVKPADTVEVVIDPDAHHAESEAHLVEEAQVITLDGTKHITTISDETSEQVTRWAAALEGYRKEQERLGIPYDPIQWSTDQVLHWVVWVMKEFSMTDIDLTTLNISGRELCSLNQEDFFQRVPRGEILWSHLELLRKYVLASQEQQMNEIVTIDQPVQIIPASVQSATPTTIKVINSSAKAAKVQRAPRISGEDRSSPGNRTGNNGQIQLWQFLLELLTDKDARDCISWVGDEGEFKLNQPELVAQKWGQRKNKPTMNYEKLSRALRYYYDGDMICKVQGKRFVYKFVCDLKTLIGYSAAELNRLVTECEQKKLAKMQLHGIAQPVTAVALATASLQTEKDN
In short: as §1

ERG = target: T4, ERG (Homo sapiens, UniProt P11308 1-479)
T4 sequence: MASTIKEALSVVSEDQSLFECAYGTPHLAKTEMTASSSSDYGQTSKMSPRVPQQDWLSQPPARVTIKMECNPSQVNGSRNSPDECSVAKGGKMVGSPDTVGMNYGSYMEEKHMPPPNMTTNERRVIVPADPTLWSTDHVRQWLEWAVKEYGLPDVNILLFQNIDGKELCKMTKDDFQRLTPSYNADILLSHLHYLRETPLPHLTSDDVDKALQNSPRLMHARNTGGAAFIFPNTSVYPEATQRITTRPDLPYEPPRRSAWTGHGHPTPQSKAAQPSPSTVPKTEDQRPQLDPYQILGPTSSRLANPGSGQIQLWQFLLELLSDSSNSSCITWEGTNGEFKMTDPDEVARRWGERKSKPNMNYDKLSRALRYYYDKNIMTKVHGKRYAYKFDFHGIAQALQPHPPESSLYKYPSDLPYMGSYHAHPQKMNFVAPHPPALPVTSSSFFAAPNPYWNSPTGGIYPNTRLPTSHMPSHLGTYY
In short: as §1

ELF1 = ELF1 (Homo sapiens, UniProt P32519 1-619)
ELF1, sequence (P32519 whole entry): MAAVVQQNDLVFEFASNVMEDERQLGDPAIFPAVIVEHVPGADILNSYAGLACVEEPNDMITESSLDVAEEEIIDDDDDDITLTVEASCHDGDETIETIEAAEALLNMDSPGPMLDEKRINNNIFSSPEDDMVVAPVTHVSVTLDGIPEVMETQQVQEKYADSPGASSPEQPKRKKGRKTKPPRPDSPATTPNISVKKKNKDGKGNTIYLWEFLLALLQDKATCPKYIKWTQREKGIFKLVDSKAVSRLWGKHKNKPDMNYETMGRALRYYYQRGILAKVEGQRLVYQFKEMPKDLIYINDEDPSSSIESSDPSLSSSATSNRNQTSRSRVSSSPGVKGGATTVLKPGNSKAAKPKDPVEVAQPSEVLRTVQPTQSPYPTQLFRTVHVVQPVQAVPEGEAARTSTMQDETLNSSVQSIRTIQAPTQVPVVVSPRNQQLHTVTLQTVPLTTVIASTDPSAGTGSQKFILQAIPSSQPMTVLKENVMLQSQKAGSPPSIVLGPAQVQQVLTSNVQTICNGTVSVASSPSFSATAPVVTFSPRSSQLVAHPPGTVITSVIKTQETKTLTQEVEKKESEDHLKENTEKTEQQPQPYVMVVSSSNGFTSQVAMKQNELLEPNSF
In short: as §1

EHF = target: T5, EHF (Homo sapiens, UniProt Q9NZC4 1-300)
T5 sequence: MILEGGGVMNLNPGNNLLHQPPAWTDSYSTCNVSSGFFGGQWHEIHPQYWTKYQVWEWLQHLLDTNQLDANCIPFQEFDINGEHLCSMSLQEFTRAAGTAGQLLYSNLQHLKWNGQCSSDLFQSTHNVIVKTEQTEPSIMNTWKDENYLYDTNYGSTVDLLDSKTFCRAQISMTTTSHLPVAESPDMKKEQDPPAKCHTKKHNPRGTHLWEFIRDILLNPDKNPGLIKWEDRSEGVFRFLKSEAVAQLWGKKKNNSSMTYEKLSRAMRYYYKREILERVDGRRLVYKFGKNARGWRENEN
In short: as §1

SPI1 = SPI1 (Homo sapiens, UniProt P17947 1-270)
In short: as §1

SPIB = SPIB (Homo sapiens, UniProt Q01892 1-262)
SPIB, sequence (Q01892 whole entry): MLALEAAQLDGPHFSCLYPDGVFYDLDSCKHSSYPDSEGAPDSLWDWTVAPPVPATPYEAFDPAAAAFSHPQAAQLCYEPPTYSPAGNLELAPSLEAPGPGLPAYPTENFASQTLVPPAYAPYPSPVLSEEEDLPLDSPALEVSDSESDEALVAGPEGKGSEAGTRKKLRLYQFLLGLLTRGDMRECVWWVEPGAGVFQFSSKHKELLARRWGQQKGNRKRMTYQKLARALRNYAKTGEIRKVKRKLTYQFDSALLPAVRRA
In short: as §1

ELK3 = target: T6, ELK3 (Homo sapiens, UniProt P41970 1-407)
T6 sequence: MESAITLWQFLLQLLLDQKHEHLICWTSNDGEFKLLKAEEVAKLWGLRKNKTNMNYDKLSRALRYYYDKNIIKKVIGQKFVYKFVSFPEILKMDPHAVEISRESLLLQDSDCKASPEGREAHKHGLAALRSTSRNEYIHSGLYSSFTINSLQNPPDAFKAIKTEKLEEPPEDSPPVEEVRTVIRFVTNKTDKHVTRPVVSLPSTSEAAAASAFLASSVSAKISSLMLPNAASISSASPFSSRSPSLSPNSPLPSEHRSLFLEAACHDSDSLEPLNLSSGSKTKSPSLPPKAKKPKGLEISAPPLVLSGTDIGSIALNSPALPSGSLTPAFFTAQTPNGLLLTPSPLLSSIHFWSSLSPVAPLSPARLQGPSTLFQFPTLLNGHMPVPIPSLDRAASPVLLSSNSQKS
In short: as §1

Row | Sequence | binding signal (FLI1) | binding signal (ELK1) | binding signal (GABPA) | binding signal (ERG) | binding signal (ELF1) | binding signal (EHF) | binding signal (SPI1) | binding signal (SPIB) | binding signal (ELK3)
1 | CTCGCA | 1.34 fold enrichment (6-mer frequency, TF over GST control) | 1.25 fold enrichment (6-mer frequency, TF over GST control) | 1.29 fold enrichment (6-mer frequency, TF over GST control) | 1.29 fold enrichment (6-mer frequency, TF over GST control) | 1.27 fold enrichment (6-mer frequency, TF over GST control) | 1.3 fold enrichment (6-mer frequency, TF over GST control) | 1.27 fold enrichment (6-mer frequency, TF over GST control) | 1.22 fold enrichment (6-mer frequency, TF over GST control) | 1.17 fold enrichment (6-mer frequency, TF over GST control)
2 | TATCCA | 1.3 fold enrichment (6-mer frequency, TF over GST control) | 1.36 fold enrichment (6-mer frequency, TF over GST control) | 1.3 fold enrichment (6-mer frequency, TF over GST control) | 1.22 fold enrichment (6-mer frequency, TF over GST control) | 1.29 fold enrichment (6-mer frequency, TF over GST control) | 1.26 fold enrichment (6-mer frequency, TF over GST control) | 1.27 fold enrichment (6-mer frequency, TF over GST control) | 1.36 fold enrichment (6-mer frequency, TF over GST control) | 1.37 fold enrichment (6-mer frequency, TF over GST control)
3 | GTTTCT | 1.36 fold enrichment (6-mer frequency, TF over GST control) | 1.17 fold enrichment (6-mer frequency, TF over GST control) | 1.26 fold enrichment (6-mer frequency, TF over GST control) | 1.22 fold enrichment (6-mer frequency, TF over GST control) | 1.29 fold enrichment (6-mer frequency, TF over GST control) | 1.28 fold enrichment (6-mer frequency, TF over GST control) | 1.31 fold enrichment (6-mer frequency, TF over GST control) | 1.25 fold enrichment (6-mer frequency, TF over GST control) | 1.14 fold enrichment (6-mer frequency, TF over GST control)
4 | TACCCG | 1.42 fold enrichment (6-mer frequency, TF over GST control) | 1.35 fold enrichment (6-mer frequency, TF over GST control) | 1.51 fold enrichment (6-mer frequency, TF over GST control) | 1.57 fold enrichment (6-mer frequency, TF over GST control) | 1.52 fold enrichment (6-mer frequency, TF over GST control) | 1.58 fold enrichment (6-mer frequency, TF over GST control) | 1.42 fold enrichment (6-mer frequency, TF over GST control) | 1.52 fold enrichment (6-mer frequency, TF over GST control) | 1.37 fold enrichment (6-mer frequency, TF over GST control)
5 | CTTCGA | 1.4 fold enrichment (6-mer frequency, TF over GST control) | 1.33 fold enrichment (6-mer frequency, TF over GST control) | 1.25 fold enrichment (6-mer frequency, TF over GST control) | 1.49 fold enrichment (6-mer frequency, TF over GST control) | 1.41 fold enrichment (6-mer frequency, TF over GST control) | 1.19 fold enrichment (6-mer frequency, TF over GST control) | 1.3 fold enrichment (6-mer frequency, TF over GST control) | 1.31 fold enrichment (6-mer frequency, TF over GST control) | 1.57 fold enrichment (6-mer frequency, TF over GST control)
6 | TAAAAC | 1.17 fold enrichment (6-mer frequency, TF over GST control) | 1.18 fold enrichment (6-mer frequency, TF over GST control) | 1.14 fold enrichment (6-mer frequency, TF over GST control) | 1.18 fold enrichment (6-mer frequency, TF over GST control) | 1.24 fold enrichment (6-mer frequency, TF over GST control) | 1.11 fold enrichment (6-mer frequency, TF over GST control) | 1.2 fold enrichment (6-mer frequency, TF over GST control) | 1.17 fold enrichment (6-mer frequency, TF over GST control) | 1.19 fold enrichment (6-mer frequency, TF over GST control)
7 | CATACT | 1.34 fold enrichment (6-mer frequency, TF over GST control) | 1.29 fold enrichment (6-mer frequency, TF over GST control) | 1.36 fold enrichment (6-mer frequency, TF over GST control) | 1.27 fold enrichment (6-mer frequency, TF over GST control) | 1.34 fold enrichment (6-mer frequency, TF over GST control) | 1.31 fold enrichment (6-mer frequency, TF over GST control) | 1.33 fold enrichment (6-mer frequency, TF over GST control) | 1.29 fold enrichment (6-mer frequency, TF over GST control) | 1.29 fold enrichment (6-mer frequency, TF over GST control)

From paper PMC7862700, “An all-to-all approach to the identification of sequence-specific readers for epigenetic DNA modifications on cytosine”
